This is an account of results in PubChem BioAssay (NCI).

Experiment [1] in a line: NCI Yeast Anticancer Drug Screen. Data for the rad50 strain (AID 155).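 Also: 0% = growth of vehicle-only cultures of the same strain.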 The following applies: S. cerevisiae rad50 strain growth inhibition; at 50.0 µM; active compounds read high. The method, boiled down:
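Relative growth inhibition (compound vs vehicle) was measured in yeast with a defined repair-gene alteration.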

The nature of experiment [2]: NCI Yeast Anticancer Drug Screen. Data for the mec2-1 strain (AID 157). The following applies: S. cerevisiae mec2-1 strain, at 50.0 µM, active compounds read high. Put shortly:
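Vehicle-treated cultures served as reference for growth inhibition of compound-exposed mec2-1 yeast.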

A short description of experiment [3]: NCI Yeast Anticancer Drug Screen. Data for the sgs1 mgt1 strain (AID 161).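 Also: 0% = growth of cultures given vehicle only.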 The following applies: S. cerevisiae sgs1 mgt1 strain, at 50.0 µM, active compounds read high. Put shortly: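 Mutant yeast exposed to compound; growth scored against vehicle-only wells.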
The nature of experiment [4]: NCI Yeast Anticancer Drug Screen. Data for the cln2 rad14 strain (AID 165).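 Also: 0% = growth equal to vehicle treated cultures.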 The following applies: S. cerevisiae cln2 rad14 strain, at 50.0 µM, active compounds read high. The method, boiled down:
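Each compound was tested on cln2 rad14 yeast. Inhibition of growth was calculated against vehicle-exposed controls.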

Experiment [5] in a line: NCI Yeast Anticancer Drug Screen. Data for the bub3 strain (AID 167). The following applies: S. cerevisiae bub3 mutant strain, at 50.0 µM, active compounds read high. Put shortly:
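Screening used yeast with an engineered genetic alteration affecting cell cycle control. Compound-exposed cultures were compared with vehicle cultures, and reduced growth was taken as inhibition.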

Experiment [6] is described as follows: NCI Yeast Anticancer Drug Screen. Data for the mlh1 rad18 strain (AID 175). The following applies: S. cerevisiae mlh1 rad18 strain growth inhibition; at 50.0 µM; active compounds read high. Put shortly: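 Vehicle-treated cultures served as the reference for growth inhibition in a yeast strain carrying DNA damage repair alterations exposed to each compound.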

Compounds without any hit were thinned out: in the full panel of roughly 79,000, 15% have a hit. Unmarked numbers belong to inactive results. The source made the active and inactive calls. Rule as the data show it: active = growth inhibition above about 70%; inactive = the rest.

Turning to `CC1CNC(=O)C(=O)N1` (stereo not given), the growth inhibition is -14.7% in experiment [1]; -1.8% in experiment [2]; 1.75% in experiment [3]; -13.4% in experiment [4]; -10.9% in experiment [5]; -8.05% in experiment [6].

Turning to `O=c1c(C(c2ccc(Cl)cc2)c2c(O)c3ccccc3n(-c3ccccc3)c2=O)c(O)c2ccccc2n1-c1ccccc1`, the growth inhibition is -12.9% in experiment [1]; -0.65% in experiment [2]; -9.95% in experiment [3]; -12.4% in experiment [4]; -0.8% in experiment [5]; -3.4% in experiment [6].

Consider `C/C=C/C=c1/[nH]c(=O)/c(=C\C)[nH]c1=O`, for which the growth inhibition in experiment [1] is -6.85%; in experiment [2], -5.15%; in experiment [3] it was -10.6%; in experiment [4], -21.5%; in experiment [5], 0.95%; in experiment [6] it was -14.2%.

On to `CCOC(=O)c1cnc2ccccn2c1=O`, for which the growth inhibition in experiment [1] was 5.15%; in experiment [2] it was 6.15%; in experiment [3] it was 7.3%; in experiment [4], 7.2%; in experiment [5], -18%; in experiment [6] it was -2.25%.

For `O=C1OC(/C=C/c2ccccc2)=NC/1=C\c1ccccc1O`, the growth inhibition in experiment [1] was 16.1%; in experiment [2], 8.6%; in experiment [3] it was 20%; in experiment [4], 23.4%; in experiment [5], 0.7%; in experiment [6], 6.6%.

With `CC(C)COC(=O)c1ccc(C(C)C)cc1`, the growth inhibition in experiment [1] is 9.35%; in experiment [2], 8.8%; in experiment [3], 4.6%; in experiment [4], -9.8%; in experiment [5], 5.1%; in experiment [6], 4.45%.

For the compound `O=C(OCC1OC=C(OC(=O)c2ccccc2)C1OC(=O)c1ccccc1)c1ccccc1` (stereo not given), the growth inhibition in experiment [1] was 91.8% (active); in experiment [2], 11.7%; in experiment [3] it was 32.3%; in experiment [4] it was 24.9%; in experiment [5], -1.85%; in experiment [6] it was 60%.

In the case of `COC(=O)c1c2c(cc3c1CC1(C3)Cc3cc4c(c(C(C)=O)c3C1)CCC4)C=CC2` (stereo not given), the growth inhibition was 0.15% in experiment [1]; -12.3% in experiment [2]; -26.1% in experiment [3]; 1.35% in experiment [4]; -5.75% in experiment [5]; -22.6% in experiment [6].

Regarding `Cc1nc(Nc2ccccc2C)c2ccsc2n1`, the growth inhibition is 41.3% in experiment [1]; 49.5% in experiment [2]; 43.2% in experiment [3]; 75% (active) in experiment [4]; 51.2% in experiment [5]; 48% in experiment [6].

Turning to `CN(C)c1nc(N/N=C\C(O)C(O)C(O)C(O)CO)nc(N(C)C)n1` (stereo not given), the growth inhibition in experiment [1] is -1.55%; in experiment [2] it was 2.45%; in experiment [3], -7.1%; in experiment [4], 1.15%; in experiment [5] it was 32.1%; in experiment [6], 9%.

Take `Nc1cccc(Nc2nc3ccccc3nc2NS(=O)(=O)c2ccccc2)c1`: the growth inhibition is 18.5% in experiment [1]; 22.6% in experiment [2]; 14.6% in experiment [3]; -11.3% in experiment [4]; -2.5% in experiment [5]; -9.1% in experiment [6].

Consider `CCOc1c(OC)cc(C2c3cc4c(c(OCC)c3CC3COC(=O)C32)OCO4)cc1OC` (stereo not given), for which the growth inhibition is 36.8% in experiment [1]; 16.1% in experiment [2]; 48.6% in experiment [3]; 28.1% in experiment [4]; 19.8% in experiment [5]; 0.25% in experiment [6].

Regarding `Nc1cc(Cl)c(I)c(Cl)c1`, the growth inhibition is -4.5% in experiment [1]; -29.6% in experiment [2]; 5.05% in experiment [3]; 10.2% in experiment [4]; -2.15% in experiment [5]; 14.4% in experiment [6].

On to `CCCCCC(=O)NCCCOC`, for which the growth inhibition in experiment [1] was -20%; in experiment [2], 10.8%; in experiment [3], -0.35%; in experiment [4], -46.4%; in experiment [5], -13.7%; in experiment [6] it was -8.9%.

As to `CCOC(=O)C(CN)c1ccccc1` (stereo not given), the growth inhibition in experiment [1] is -9.15%; in experiment [2] it was -9.5%; in experiment [3], 8.1%; in experiment [4], -32.9%; in experiment [5], -1.25%; in experiment [6], 3.6%.

Regarding `COC(=O)NC(Nc1ccc(Cl)cc1Cl)(C(F)(F)F)C(F)(F)F`, the growth inhibition is 44.6% in experiment [1]; 6.7% in experiment [2]; 12.2% in experiment [3]; 20.6% in experiment [4]; 30.1% in experiment [5]; 16.6% in experiment [6].

In the case of `OCC1=CCCCC1`, the growth inhibition in experiment [1] was 6.95%; in experiment [2] it was 1.85%; in experiment [3] it was -6.65%; in experiment [4] it was 12.7%; in experiment [5], -14.5%; in experiment [6], 0.25%.

With `CC1(C#N)CCCC(c2ccccc2)(c2ccccc2)C1=O` (stereo not given), the growth inhibition was 43.2% in experiment [1]; 40.5% in experiment [2]; 49.2% in experiment [3]; -9.25% in experiment [4]; 23.9% in experiment [5]; 34.5% in experiment [6].

Take `CCC1(C)OCC(C)(C)C(C(C)C)O1` (stereo not given): the growth inhibition in experiment [1] is -13.7%; in experiment [2] it was 3%; in experiment [3] it was -17.4%; in experiment [4], -62.5%; in experiment [5] it was -39.6%; in experiment [6] it was -14.6%.

Regarding `O=C(Nc1cccc2ccccc12)c1ccco1`, the growth inhibition in experiment [1] is 14.8%; in experiment [2], 16.5%; in experiment [3], 8.6%; in experiment [4], 3.8%; in experiment [5], 1.65%; in experiment [6], 7.9%.
